In all, about 340,000 compounds went through this assay and about 1,000 (0.29%) were called active. No stated cut-off is given here; in the data, inconclusive means inhibition above about 27% without an active follow-up result; inactive means below that. The list is a sample of the results. Entries with a potency or affinity are not part of this list.
Assay: H1N1 influenza NS1A inhibitors, functional cell based assay (AID 504329)
Conditions: percent inhibition, at 12.5 µM, active compounds read high
With `CCCn1c2ccccc2c2cnn(CC(=O)NCCCOC)c(=O)c21` the inhibition was 0.78% (inactive). With `CCN(CC(=O)Nc1c(F)cccc1F)C(=O)CNC(=O)c1ccco1` the inhibition was -4.3% (inactive). In the case of `CN1c2ccccc2N(C)C1(C)c1ccccc1`, the inhibition is reported as 14.4% (inactive). With `CN1c2cccc3cccc(c23)N(C)C1(C)C` the inhibition was 20.9% (inactive). With `CC(C(c1ccc2c(c1)OCO2)c1c(N)n(C)c(=O)n(C)c1=O)[N+](=O)[O-]` (stereo not given) the inhibition was -16.4% (inactive). For `COc1ccc(NC(=O)CSc2nnc3ccc(-c4cccnc4)nn23)cc1OC`, the inhibition was -19.3% (inactive). With `COC(=O)c1ccc(C(=O)NC(=S)Nc2ccc3nc(SC)sc3c2)cc1` the inhibition was -0.55% (inactive). With `NS(=O)(=O)c1cccc(NC(=O)COC(=O)COc2ccc3ccccc3c2)c1` the inhibition was -0.29% (inactive). In the case of `O=C(N/N=C/c1cccs1)c1ccc2c(c1)OCO2`, the inhibition is reported as 8.44% (inactive). With `CN(C)c1ccc(N=Nc2ccc(C(=O)O)cc2)cc1` the inhibition was -2.64% (inactive). In the case of `CC(=O)c1ccc(N=Nc2ccc(N(C)C)cc2)cc1`, the inhibition is reported as 13% (inactive). For `Nc1n[nH]c(N)c1N=Nc1cccc(F)c1`, the inhibition was 1.03% (inactive). For `CN(C)c1ccc2c(c1)OC(N)=C(C#N)C2c1cccc(F)c1` (stereo not given), the inhibition was -65.2% (inactive). With `Cc1c(Cl)c(C(F)(F)F)nn1CC(=O)NN` the inhibition was 3.69% (inactive). For `O=C(NCc1ccccn1)/C(=C/c1ccco1)NC(=O)c1ccccc1`, the inhibition was 1.38% (inactive). In the case of `CCOC(=O)N1CCN(C(=O)c2sc3nc(-c4ccc(F)cc4)cn3c2C)CC1`, the inhibition is reported as -1.44% (inactive). For `O=C(Cc1ccccc1)Nn1c(-c2ccccc2F)nc2ccccc2c1=O`, the inhibition was -1.28% (inactive). With `CC1(O)CC2CC1C(C(=O)O)C2C(=O)O` (stereo not given) the inhibition was -2.28% (inactive). In the case of `CCn1cc([N+](=O)[O-])c(C(=O)N2CCCc3ccccc32)n1`, the inhibition is reported as 4.06% (inactive). In the case of `COc1ccc(F)cc1S(=O)(=O)n1cnc2ccccc21`, the inhibition is reported as 2.94% (inactive). In the case of `CCOc1ccc(OCCCC(=O)O)cc1`, the inhibition is reported as -12.4% (inactive). For `COC(=O)c1ccc(N2CCN(C)CC2)c(NC(=O)c2ccc(-c3ccc(Cl)cc3)o2)c1`, the inhibition was -4.26% (inactive). With `CN1CCN(c2ccc(NC(=O)c3ccc(-c4ccc(Cl)cc4)o3)cc2)CC1` the inhibition was 6.66% (inactive). With `N#C/C(=C\c1ccc(OCc2ccccc2)cc1)C(N)=O` the inhibition was 4.02% (inactive). For `CCn1c(=O)n(CC)c2cc(N3CCCC3)c(NC(=O)c3cc(Cl)ccc3OC)cc21`, the inhibition was 12.7% (inactive). In the case of `CN1CCN(/N=C/c2ccc(-c3ccccc3)cc2)CC1`, the inhibition is reported as 10.8% (inactive). In the case of `CN1CCN(/N=C/c2cccc(Cl)c2Cl)CC1`, the inhibition is reported as 3.86% (inactive). With `Cc1ccc(C)c(OCCSc2nnc(C)c(=O)[nH]2)c1` the inhibition was -14.8% (inactive). In the case of `Cc1ccc(S(=O)(=O)N2CCCC(C(=O)N3CCC4(CC3)OCCO4)C2)cc1` (stereo not given), the inhibition is reported as 2.04% (inactive). In the case of `COc1ccc(S(=O)(=O)N(CCC(=O)O)Cc2ccccc2)cc1`, the inhibition is reported as -3.39% (inactive). For `O=C(N/N=C/c1cc(Br)c(Br)o1)c1cccnc1`, the inhibition was 4.32% (inactive). In the case of `COc1cc(/C=N/NC(=O)c2cccnc2)cc(Br)c1O`, the inhibition is reported as 3.86% (inactive). For `O=C(N/N=C/c1cc2c(cc1Br)OCO2)c1cccnc1`, the inhibition was 3.42% (inactive). With `O=C(N/N=C/c1cc(Br)c(O)c(Br)c1)c1cccnc1` the inhibition was -2.33% (inactive). With `Cc1ccc(N(CC(=O)NCc2ccccn2)S(=O)(=O)c2ccccc2)cc1Cl` the inhibition was -3.75% (inactive). For `Cc1ccc(NC(=O)CCN2C(=O)CSC2=O)cc1`, the inhibition was -13.2% (inactive). For `CCCCN1C(=O)/C(=C2/Sc3ccc(OC)cc3N2CC)SC1=S`, the inhibition was -6.84% (inactive). For `COc1ccc2c(c1)-c1c(sn(-c3ccccc3)c1=S)C(C)(C)N2`, the inhibition was 0.13% (inactive). In the case of `COc1cc2c3c(c1)-c1c(sn(-c4cc(OC)ccc4OC)c1=S)C(C)(C)N3C(=O)C2=O`, the inhibition is reported as 7.42% (inactive). For `COc1ccc(N2CCN(C(=O)c3ccc(Cl)c(S(=O)(=O)N4CCOCC4)c3)CC2)cc1`, the inhibition was -0.24% (inactive). With `CN(C)c1c(-c2ccccc2)cc(-c2ccccc2)[nH]c1=O` the inhibition was -13.7% (inactive). For `O=C(O)c1cccc(N2C(=O)/C(=C/c3ccc([N+](=O)[O-])cc3)C=C2c2ccccc2)c1`, the inhibition was 15.9% (inactive). In the case of `O=C1/C(=C/c2ccc([N+](=O)[O-])cc2)C=C(c2ccccc2)N1c1ccccc1`, the inhibition is reported as 16.3% (inactive). For `CSCCC(NC(=O)c1ccccc1)C(=O)N1CCN(C(=O)c2ccccc2)CC1` (stereo not given), the inhibition was -5.85% (inactive). For `C[C@H](CO)N1C[C@H](C)[C@@H](CN(C)S(=O)(=O)c2ccc(F)cc2)Oc2c(NS(=O)(=O)c3ccccc3)cccc2C1=O`, the inhibition was -4.12% (inactive). For `Cc1oc(-c2cccc(Cl)c2)nc1CN1CCC(C(=O)NCc2cccnc2)CC1`, the inhibition was 9.09% (inactive). For `COc1ccccc1NC(=O)CN1CCN(CC(=O)Nc2ccc(F)cc2)CC1`, the inhibition was 1.85% (inactive). With `CCOc1ccc(NC(=O)CN2CCN(CC(=O)Nc3ccccc3OC)CC2)cc1` the inhibition was -5.69% (inactive). With `CCOC(=O)c1c(NC(=O)CN2CCN(C(=O)c3ccco3)CC2)sc(C)c1C` the inhibition was -5.18% (inactive). For `CC[n+]1c(/C=C(/C)SC)sc2ccccc21`, the inhibition was -2.81% (inactive). In the case of `CCN1/C(=C\C=C(C(C)=O)C(C)=O)Sc2ccccc21`, the inhibition is reported as 3.69% (inactive). In the case of `CC/C(=C/c1sc2ccccc2[n+]1CC)SC`, the inhibition is reported as -0.17% (inactive). With `CC[n+]1c(/C=C(\C)SC)sc2ccccc21` the inhibition was 3.81% (inactive). In the case of `CC[n+]1c(/C=C(\C)OC)sc2ccccc21`, the inhibition is reported as -2.73% (inactive). With `CC[n+]1c(/C=C/Nc2ccccc2)sc2ccccc21` the inhibition was 11.6% (inactive). In the case of `Cc1nn(C(C)C(=O)NNC(=S)Nc2ccc(F)cc2)c(C)c1[N+](=O)[O-]` (stereo not given), the inhibition is reported as 6.47% (inactive). In the case of `Cc1c(O)ccc(C(=O)CN2CCN(c3ccccc3F)CC2)c1O`, the inhibition is reported as -1.8% (inactive). For `CC(C)(C)c1ccc(C(=O)NCCCNC(=O)c2cccnc2)cc1`, the inhibition was -2.72% (inactive). In the case of `CCN(CC)C(=O)c1sc2nc(-c3ccccn3)[nH]c(=O)c2c1C`, the inhibition is reported as -6.6% (inactive). With `Cc1sc2nc(-c3ccccn3)[nH]c(=O)c2c1-c1ccccc1` the inhibition was -4.3% (inactive). In the case of `Cc1cc(C)c(S(=O)(=O)N2CCCC(C(=O)N3CCOCC3)C2)c(C)c1` (stereo not given), the inhibition is reported as -9.55% (inactive). In the case of `Fc1ccccc1NC(=S)N1CCOCC1`, the inhibition is reported as 16.1% (inactive). With `COC(=O)c1sc(S(=O)(=O)Nc2ccc(C)cc2)c(C(=O)OC)c1C` the inhibition was 12.7% (inactive). In the case of `CCN(/C(N)=N/c1nc(C)cc(C)n1)c1ccccc1`, the inhibition is reported as -6.77% (inactive). With `CC12CCC(C(=O)N(CSC(=S)N/N=C\c3ccccc3)C1=O)C2(C)C` (stereo not given) the inhibition was 6.84% (inactive). With `CC12CCC(C(=O)N(CSC(=S)N/N=C\c3ccccc3Cl)C1=O)C2(C)C` (stereo not given) the inhibition was -1.31% (inactive). For `CCC(C(=O)NC1CCCC1)n1c(SCc2cccc(C)c2)nc2ccncc21` (stereo not given), the inhibition was -51.9% (inactive). In the case of `O=[N+]([O-])c1c(NCCCO)cc(N2CCCCCC2)c2nonc12`, the inhibition is reported as 21.6% (inactive). In the case of `COc1ccc(-c2nc(C#N)c(N3CC(C)OC(C)C3)o2)cc1OC` (stereo not given), the inhibition is reported as 2.35% (inactive). In the case of `COc1ccc(NS(=O)(=O)c2ccc(C(=O)N3CCN(c4ccc(F)cc4)CC3)cc2)cc1`, the inhibition is reported as 1.18% (inactive). For `CC(CC(F)(F)F)N1CCC(n2nccc2NC(=O)CCCc2ccccc2)CC1` (stereo not given), the inhibition was -11% (inactive). With `Oc1c(Br)cc(Br)cc1/C=N/Nc1ccc(Cl)nn1` the inhibition was 4.26% (inactive). With `Oc1ccc(/C=N/Nc2ccc(Cl)nn2)cc1O` the inhibition was 4.82% (inactive). For `Cc1ccccc1/C=N/Nc1ccc(Cl)nn1`, the inhibition was 3.61% (inactive). For `Fc1ccccc1/C=N/Nc1ccc(Cl)nn1`, the inhibition was -6.11% (inactive). In the case of `CCCCC(=O)Nc1cccc(C(=O)N/N=C/c2ccc(OC)cc2OC)c1`, the inhibition is reported as 1.12% (inactive). In the case of `CC(C)OC(=O)c1cn(-c2ccccc2)nc1-c1ccc2c(c1)OCCO2`, the inhibition is reported as -6.27% (inactive). With `CCN(C[C@H]1N[C@@](C)(C(=O)OC)[C@H]2C(=O)N(Cc3ccccc3)C(=O)[C@@H]12)C(=O)c1ccc(F)cc1` the inhibition was -26.8% (inactive). For `O=C(CN1CCN(C(C(=O)Nc2ccc(Cl)cc2C(F)(F)F)c2ccccc2)CC1)NC1CC1` (stereo not given), the inhibition was 3.63% (inactive). With `CC(=O)c1ccc(NC(=O)C(C)Nc2ccc(Cl)cc2)cc1` (stereo not given) the inhibition was -4.25% (inactive). In the case of `COC(=O)C(=CC(=CN(C)C)C=C(C(=O)OC)C(=O)OC)C(=O)OC`, the inhibition is reported as -13.2% (inactive). With `CC(C)Cn1c(NCCO)nc2ccccc21` the inhibition was -6.72% (inactive). With `O=C(COC(=O)c1ccccn1)Nc1cccc2ccccc12` the inhibition was -2.54% (inactive). For `O=c1[nH]c(-c2ccccn2)cc2ccccc12`, the inhibition was -3.67% (inactive). With `CN(C)CCCNCC(=O)Nc1ccccc1N1CCOCC1` the inhibition was 5.38% (inactive). With `O=C(COc1ccc2ccccc2c1)N1CCN(C(=O)c2ccco2)CC1` the inhibition was -12.2% (inactive). With `O=C1c2ccccc2C(=O)c2c1cccc2N(CCO)CCO` the inhibition was 4.16% (inactive). In the case of `CCN(CC)CC(=O)Nc1cccc2c1C(=O)c1ccccc1C2=O`, the inhibition is reported as 11% (inactive). In the case of `CN(C)S(=O)(=O)c1cccc2c1C(=O)c1ccccc1C2=O`, the inhibition is reported as 4.55% (inactive). With `CNc1c(C(=O)O)ccc2c1C(=O)c1ccccc1C2=O` the inhibition was 13.4% (inactive). In the case of `CC(=O)NC1=C(Nc2ccc(N(C)C)cc2)C(=O)c2ccccc2C1=O`, the inhibition is reported as 12.5% (inactive). In the case of `CN(C=[N+](C)C)c1cccc2c1C(=O)c1ccccc1C2=O`, the inhibition is reported as 3.5% (inactive). For `CC(C)C[C@H]1COCCS(=O)(=O)N1Cc1cccc(F)c1`, the inhibition was -14.6% (inactive). In the case of `Cc1ccc(NC(=O)CC2S/C(=N/c3nccs3)N(C)C2=O)c(C)c1` (stereo not given), the inhibition is reported as 2.84% (inactive). For `CCCCNC(=O)NNC(=O)c1ccoc1C`, the inhibition was 0.18% (inactive).

From PubChem BioAssay AID504329 (Southern Research Specialized Biocontainment Screening …, 2011)
